Source: PubChem
G9a block = blocks human histone lysine methyltransferase G9a; Q96KQ7; Potency, µM (highest dose often 102 µM), without a hit: at the highest dose activity, negative = inhibition, usual class: inhibitors; 350,000 tested, 8.8% active; AID 504332; G9a H3K9 monomethylation, AlphaScreen, 2 h; further: on the % scale 0 is the no-effect control and ±100 the full control effect; nearly all actives have a fitted effect of over 75% in size
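Chemiluminescent proximity detection of H3K9 monomethylation, read after 10 min bead incubation in the dark. Reaction: 20 nM G9a, 500 nM biotin-H3K9 peptide, 20 uM SAM cofactor, 2 h, room temperature, following 15 min enzyme-compound preincubation.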
BAZ2B block = BAZ2B (human) inhibition; AlphaScreen BAZ2B-H3K14Ac peptide displacement; Potency, µM (highest dose often 114 µM), inactives show top-dose activity change, negative = inhibition, actives largely listed as inhibitors; 360,000 tested, 4.4% active; Q9UIF8; further: on the % scale 0 is the no-effect control and ±100 the full control effect; nearly all actives have a fitted effect of over 60% in size
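Multi-concentration screen (max 110 uM) measuring displacement of acetylated histone H3 peptide from BAZ2B by AlphaScreen, using 50 nM protein, 50 nM peptide and 10 ug/mL streptavidin donor plus Ni-chelate acceptor beads.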
HP1b binding inh = blocks HP1-beta chromodomain binding to methylated histone tails. P83916. AlphaScreen HP1-beta / biotin-H3K9me3 peptide binding. Potency, µM (series often up to 114 µM), inactives show at the top dose activity change, negative = inhibition, actives largely listed as inhibitors. 390,000 tested, 0.56% active; further: nearly all actives have a fitted effect of over 70% in size
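Compound inhibition of the preformed complex between 50 nM HP1-beta and 50 nM biotinylated H3K9me3 peptide was read by AlphaScreen. Buffer was PBS pH 7.4 with 0.01% Tween-20. Incubations ran 30 min at room temperature, with 10 ug/mL donor/acceptor beads.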
Sfp PPTase inh = Sfp phosphopantetheinyl transferase inhibition; AID 1490; Potency, µM, for the others: largest response in the series, negative = inhibition, most hits filed as inhibitors; Biochemical Sfp PPTase activity, qHTS; Q9F4F7; 310,000 tested, 3.5% active;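 further: the enzyme is Sfp with the accession as filed and its product quenches rhodamine fluorescence; 0% = enzyme reaction without inhibitor and -100% = no enzyme wells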
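Fluorescence-quenching assay with 15 nM Sfp, 5 uM rhodamine-CoA and 12.5 uM BHQ-2-labelled ybbR peptide in pH 7.6 Hepes/MgCl2 buffer. Enzyme was pre-incubated with compound for 15 min at room temperature. Rate was taken from the 30-min fluorescence change (525/598 nm).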
PLK1 PBD block = blocks phosphopeptide binding to human PLK1 polo-box domain; Plk1 PBD binding of FITC phosphopeptide, fluorescence polarization; Potency, µM, inactives show max response, negative = inhibition, actives largely listed as inhibitors; 360,000 tested, 2.8% active; AID 720504; further: series mostly up to about 57 µM; on the % scale 0 is the no-effect control and ±100 the full control effect; nearly all actives have a fitted effect of over 65% in size
JMJD2A Tudor = inhibitors of human JMJD2A Tudor domain | O75164 | AID 504339 | AlphaScreen JMJD2A-Tudor / H3K4me3 peptide binding | Potency, µM (highest dose often 114 µM), for inactives: at the top dose activity change, negative = inhibition, most hits filed as inhibitors | 390,000 tested, 4.4% active; further: on the % scale 0 is the no-effect control and ±100 the full control effect; nearly all actives have a fitted effect of over 50% in size
Starred values were filed as active, the others as inactive; ? = inconclusive; / = no result given; [ ] = remark or other dose. Rows were chosen to be rich in hits. Some 12% of all compounds tested hit in one or more screens of this group. The call rests on the fitted dose curve; in most records, active means well fitted curve in the direction sought with a large enough effect; inconclusive means small, poorly fitted or top-dose-only effect, or another doubt; inactive means no such curve, though single readings can be large; an effect the other way counts as inactive or inconclusive. Potency means the concentration at half of the fitted maximal effect.

SMILES	G9a block	BAZ2B block	HP1b binding inh	Sfp PPTase inh	PLK1 PBD block	JMJD2A Tudor
OC(CNC1CCCc2ccccc21)COc1ccc2ccccc2c1 (stereo not given)	10µM*	?	?	-32%	-7%	-100%
Cc1cccc(C(=O)N/C(=C\c2ccco2)C(=O)N2CCCC2)c1	40µM*	-8%[57.1 µM]	-15%	?	-5%	-21%
COc1ccc(CN2C(=O)c3cccnc3C2Nc2cc(Cl)c(OC)cc2OC)cc1 (stereo not given)	45µM*	50µM*	?	-27%	-24%	35µM*
O=C(CCCc1c[nH]c2ccccc12)NCc1ccccc1C(F)(F)F	6%	-35%	4%	4%	-8%	?
O=C(Nc1nc(-c2ccco2)c(-c2ccco2)s1)c1c(F)cccc1Cl	?	40µM*	?	/	-24%	50µM*
CCCNC(=O)CCc1nnc2ccc(N3CCC(C)CC3)nn12	26%	7%	24%	9%	0%	-5%
O=C(CNC(=O)C1CCCCC1)OCC(=O)c1ccc2c(c1)CCC2	/	/	27%[57 µM]	/	/	-5%[57.1 µM]
S=c1[nH]nc(-c2cccs2)n1Cc1ccccc1	?	-33%	-30%	2%	-20%	?
O=C(CN1C(=O)C(=O)N(Cc2ccco2)C1=O)c1c[nH]c2ccccc12	50µM*	-12%	18%	?	27µM*	-21%
COc1ccccc1NS(=O)(=O)c1ccc(N/N=C/c2c(C)nn(-c3ccccc3)c2N2CCCC2)c([N+](=O)[O-])c1	4.5µM*	4.5µM*	?	16%	-10%	?
CN(C)CCNCc1ccc(OC2CCCC2)cc1	79µM*	-29%	29%	-2%	-2%	-11%
Cn1c(CNc2ccccc2O)nc2ccccc21	3.5µM*	?	2%	45µM*	-11%	?
CCOCCCNC(=O)/C(C#N)=C/c1cc(OC)c(O)c([N+](=O)[O-])c1	50µM*	?	-17%	-24%	-13%	-23%
O=C(Nc1ccccc1N1CCOCC1)c1cccc2ccccc12	/	/	/	/	-4%	/
Cc1ccc(NC(=S)Nc2cccc(S(=O)(=O)Nc3c(C)n(C)n(-c4ccccc4)c3=O)c2)cc1	45µM*	-19%	-3%	-30%	?	-21%
Cn1c(-c2ccco2)n[nH]c1=S	4.5µM*	-13%	22%	-14%	-19%	7.9µM*
CCOC(=O)c1ccc(NC2SC(=O)N(Cc3cccc(C(=O)O)c3)C2=O)cc1 (stereo not given)	2.8µM*	-5%	41%	/	/	-21%
O=S(=O)(c1cccc2nsnc12)N1CCN(C/C=C/c2ccccc2)CC1	?	?	-24%	6%	-1%	?
CNCCCCOc1ccccc1Cc1ccccc1	-6%[59 µM]	-10%	/	4%	/	/
COc1ccc(-c2nc(N)n(C(=O)c3ccccc3)n2)cc1	-26%	-21%	34%	5%	-6%	-4%
C=CCn1c(-c2cnn(-c3ccccc3)c2N)n[nH]c1=S	7.9µM*	-21%	6%	-7%	-2%	4µM*
O=S(=O)(c1cccc(Br)c1)N1CCN(CCc2ccccc2)CC1	11%	4%	90%	7%	-4%	12%
COc1cc(CC(=O)OCc2ccccc2F)cc(OC)c1OC	49%	16%	-10%	14%	4%	15%
Cc1ccc(-n2nc(CO)c(C(=O)NCCCc3ccccc3)n2)cc1C	22%[59 µM]	1%	29%	/	/	19%
Cc1ccc(CNC(=O)C2CCCN(S(=O)(=O)c3ccc(F)cc3)C2)cc1 (stereo not given)	/	1%	11%	-1%	-14%	-8%
CC(OC(=O)c1ccc2c(c1)OCO2)C(=O)NC1CCCCC1C (stereo not given)	28µM*	-3%	12%	/	2%	0%
Cc1nc(Nc2ccccc2)sc1C(=O)c1ccccc1	/	-2%	39%	0%	1%	-3%
CC(=O)Cc1nsc(NC(=O)c2ccc(F)cc2)n1	0%	-20%	21%	20%	9%	4%
CCc1ccc(CNC(=O)c2c(C)oc3ncn(CC(C)C)c(=O)c23)cc1	-7%[59 µM]	7%[57.1 µM]	37%	/	/	3%
